# Shown is part of a subset that was picked to be rich in hits.
# Pf Dd2 growth = inhibitors of Plasmodium falciparum Dd2 growth. Potency, µM (highest dose often 28.9 µM), most hits filed as inhibitors. P. falciparum Dd2 growth, SYBR Green, 72 h. hit rate 4.3% among 120,000. AID 1347417; active = well fitted inhibition curve with a large enough effect; also: nearly all actives have a fitted effect of over 65% in size
#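 Readout: SYBR Green fluorescence, 485 nm excitation, 535 nm emission, after ~16 h lysis at 37C. Before that, Dd2-infected red cells (2.5% hematocrit) grew 72 h with compound, 29 uM top final concentration.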
# Numbers stand for hits; i = inactive; [ ] = another dose, or the depositor's remark.
SMILES,Pf Dd2 growth
CN(Cc1n[nH]c2c1CCCC2)C(=O)c1ccc(CCC(C)(C)O)cc1,i
Fc1ccc(Cc2nc3nccc(-c4ccc5c(c4)OCCCO5)n3n2)cc1,14µM
CCOc1ccccc1N1CC(c2nc3ccccc3n2CCCCOc2cc(C)ccc2C)CC1=O (stereo not given),i
C=CCOc1cccc(C(=O)N2CCC(Cc3ccc(OC)cc3)(C(=O)OCC)CC2)c1,i
O=C(Nc1ccc2c(N3CCCC3)ncnc2c1)c1cc(F)ccc1Cl,5.01µM
COc1cccc(NC(=O)CCc2ccc3c(c2)CN(S(C)(=O)=O)CCO3)c1,i
O=C1NC2(CCN(C(=O)c3ccc(C(F)(F)F)cc3)CC2)COc2ccccc21,1.1µM
COCCNc1ncccc1-c1noc([C@@H]2CCCN2C2CCN(C(C)=O)CC2)n1,i
Cc1c(C(=O)Nc2ccccc2Cl)oc2ccc(S(=O)(=O)N3CCCCCC3)cc12,i
COCc1nc(C2CCCN(C(=O)Nc3cc(C)ccc3C)C2)no1 (stereo not given),i
COc1ccc2c(CNCc3cccs3)c(C(=O)O)n(Cc3ccccc3)c2c1,i
CCN1c2cc(C(=O)NCc3cccc(Cl)c3)ccc2C(=O)N2CCCCCC21 (stereo not given),i
COCc1nc2nccc(-c3ccc4c(c3)OCCCO4)n2n1,i
CCc1nc(-c2c3n(c(=O)n(Cc4ccc(C#N)cc4)c2=O)CCCCC3)no1,i
O=C(NC1CCCN(c2cc(-c3ccccc3)[nH]n2)C1)C1CCCC1 (stereo not given),i
CCc1ccccc1NC(=O)Cn1nnc(C(=O)NCc2ccccc2Cl)c1N,i
CCN1c2cc(C(=O)Nc3ccc(C)cc3C)ccc2C(=O)N2CCCCCC21 (stereo not given),i
Cc1nc(C2(C)CCN(S(=O)(=O)c3c(C)noc3C)CC2)no1,i
NCCCC(=O)N1CCC2(CC1)CN(C(=O)Cc1ccccc1)CCO2,i
CSCC(=O)N1CCC(c2nnc(CN3CCN(C)CC3)n2C)CC1,i
Cn1nc(C(=O)NCC(=O)N2CCCCCCNC(=O)CC2c2ccccc2)c2ccccc21 (stereo not given),0.63µM
CCN(CC)CCCNC(=O)c1nn(-c2ccc(OC)cc2)c(=O)c2c1c1ccccc1n2C,i
CCCC(=O)N1Cc2ccccc2NC(=O)C12CCNC2 (stereo not given),i
COC1CN(c2cccc(F)c2)C12CCN(C(=O)C1CCC1)CC2 (stereo not given),i
Cc1ccc(C2Cn3nnc(-c4nc(-c5ccccc5C)no4)c3CO2)c(C)c1 (stereo not given),i
SMILES,Pf Dd2 growth
COc1cccc(C(=O)N2CCC3(CC2)N=C(c2ccc(C)cc2)NO3)c1,i
O=C(NCc1nncn1C1CCCCC1)C1NCCc2[nH]cnc21 (stereo not given),i
O=c1[nH]c(N2CCOCC2)nc2c1CCN(Cc1cc(F)ccc1F)CC2,i[5.79 µM]
CNC(=O)[C@@H]1CN(C(=O)NCc2ccccc2)C[C@H]1c1nc(C)no1,i
Cc1ccc(NC(=O)c2ncoc2-c2ccco2)cc1Cl,i
O=C1NCc2ccccc2CC12CCCN(CC1CC=CCC1)C2 (stereo not given),i
COc1ccc(OC)c(S(=O)(=O)N[C@H]2CO[C@H]3[C@@H]2OC[C@H]3OC(=O)Nc2ccc(Oc3ccccc3)cc2)c1,i
CCOc1ccc(-n2nc3ccc(NC(=O)c4ccc(-c5cccc(Cl)c5)o4)cc3n2)cc1,2.8µM
O=C1NCc2ccccc2CC12CCCN(Cc1ccc(F)cc1)C2 (stereo not given),i
CCn1c(C)c(C)c2cc(C(=O)NCc3ccc(F)cc3)ccc21,i
CN(C)C(=O)N(C)Cc1cccc(C(F)(F)F)c1,i
Cc1ccc(S(=O)(=O)N2[C@@H]3CC[C@H]2CC(NC(=O)c2ccncc2)C3)c(C)c1 (stereo not given in full),i
COc1ccccc1NC(=O)CN1C(=O)C2(SCC(=O)N2c2ccc(C)c(C)c2)c2ccccc21 (stereo not given),10µM
CC(C)c1nc2c(c(-c3ccc(Cl)cc3)n1)CCN([S+](=O)([O-])c1ccccc1)CC2,11.2µM
COc1cccc(CC(=O)NCc2nnc3cc(-c4nc(C5CC5)no4)ccn23)c1,6.3µM
COc1ccc(C2Cn3nnc(-c4noc(C5CCCC5)n4)c3CO2)cc1 (stereo not given),i
Cc1ccc(NS(=O)(=O)c2ccc3[nH]c(=O)ccc3c2)cc1N(C)C,i
COc1ccc(NC(=O)C2CC(=O)N(c3n[nH]c4cccc(F)c34)C2)c(OC)c1 (stereo not given),i
C=CCS(=O)(=O)N1CCC2(CCCN(CCCc3ccccc3)C2=O)C1 (stereo not given),i
COC(=O)c1ccc2nc(CO[C@H]3CN(Cc4cccnc4)C[C@H]3F)[nH]c2c1,i
CCOC(=O)C1(Cc2cccc(OC)c2)CCCNC1 (stereo not given),11.2µM
Cc1ccc2occ(CC(=O)N(Cc3ccc(N(C)C)cc3)C3CCS(=O)(=O)C3)c2c1 (stereo not given),i
Cc1ccc(C2=NC3(CCN(C(=O)c4ccoc4)CC3)ON2)cc1,i

# Compound activity deposited in PubChem BioAssay by National Center for Advancing Translational Sciences (NCATS).
